Bioassay records (PubChem BioAssay)
PP1 counter: PP1-alpha phosphatase inhibitors, primary screen, counter-screen for PP5 inhibitor project, biochemical, fluorescence, OMFP substrate, single point. Serine/threonine-protein phosphatase PP1-alpha catalytic subunit (Homo sapiens), P62136. purified PP1alpha. inhibition, % at 6.7 µM. 0.9% of 320,000 active. AID 2235, 2010;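 active = inhibition above the mean inhibition of all tested compounds plus 3 SD, computed separately for each screening campaign, cut at about 15% in these data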
Target sequence (P62136 whole entry, looked up): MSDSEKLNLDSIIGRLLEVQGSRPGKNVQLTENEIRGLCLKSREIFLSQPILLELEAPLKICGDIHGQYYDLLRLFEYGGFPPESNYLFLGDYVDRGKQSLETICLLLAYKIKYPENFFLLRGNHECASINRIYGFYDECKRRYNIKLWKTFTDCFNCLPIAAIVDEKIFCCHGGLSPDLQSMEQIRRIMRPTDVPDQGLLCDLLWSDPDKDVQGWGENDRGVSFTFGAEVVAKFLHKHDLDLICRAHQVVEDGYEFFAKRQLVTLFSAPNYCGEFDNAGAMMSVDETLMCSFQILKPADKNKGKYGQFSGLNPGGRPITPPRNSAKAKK
PREPL inhibitor: PREPL enzyme inhibitors, primary screen, biochemical, fluorescence polarization | Prolyl endopeptidase-like (Homo sapiens), Q4J6C6 | recombinant PREPL, fluorescence polarization activity-based probe | inhibition, % at 5.96 µM | 0.68% of 320,000 active | AID 2751, 2010; in the data active = inhibition above about 43%;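 note: 0% = enzyme with DMSO and 100% = wells lacking enzyme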
Rpn11 inh: Rpn11 (PSMD14) deubiquitinase inhibitors, primary screen, biochemical, fluorescence polarization, uHTS | human 26S proteasome, Ub4-pepOG fluorescence polarization; 20S core pre-blocked with epoxomicin | inhibition, % at 20 µM | 0.59% of 360,000 active | AID 588493, 2011;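 active = inhibition at 20 µM, scaled to each plate's controls, above about 33%, limit read from the data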
Target sequence (O00487 whole entry, looked up): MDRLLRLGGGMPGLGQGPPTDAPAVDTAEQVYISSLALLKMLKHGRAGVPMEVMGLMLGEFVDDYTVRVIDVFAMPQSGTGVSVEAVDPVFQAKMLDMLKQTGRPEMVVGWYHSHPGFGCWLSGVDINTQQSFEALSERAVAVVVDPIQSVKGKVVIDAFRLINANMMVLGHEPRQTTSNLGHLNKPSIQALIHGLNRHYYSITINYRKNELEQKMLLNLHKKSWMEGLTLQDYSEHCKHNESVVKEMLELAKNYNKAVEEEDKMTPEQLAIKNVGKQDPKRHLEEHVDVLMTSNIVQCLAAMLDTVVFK
NadD block: inhibitors of S. aureus NadD, primary screen, biochemical, colorimetric, uHTS. AID 602399, 2012. inhibition, % at 20 µM. 0.78% of 360,000 active. Nicotinate-nucleotide adenylyltransferase NadD (Staphylococcus aureus N315). purified NadD enzyme, colorimetric absorbance read-out; in the data active = inhibition above about 26%
PP5 primary: PP5 phosphatase inhibitors, primary screen, biochemical, fluorescence; Serine/threonine-protein phosphatase 5 (Homo sapiens), P53041; purified PP5c, OMFP substrate fluorescence; inhibition, % at 6.7 µM; 0.18% of 320,000 active;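 active = inhibition above the campaign's mean inhibition across all tested compounds plus 3 SD, cut at about 9.5% in these data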;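 note: 0% = DMSO only and 100% = 100 µM cantharidin control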
NadD conf: inhibitors of S. aureus NadD, confirmation, biochemical, colorimetric, single concentration; 13% of 2,000 active; shares compounds with NadD block; AID 624309, 2012; inhibition, % at 20 µM; purified S. aureus NadD, colorimetric enzyme assay; in the data active = inhibition mostly above about 42%, no sharp cut-off; inactive = mostly below about 42%
Starred values were filed as active, the others as inactive; / = no result given. Sampled rows, rich in hits. Any-hit rate of the full collection: about 2.4%.

SMILES	PP1 counter	PREPL inhibitor	Rpn11 inh	NadD block	PP5 primary	NadD conf
O=C(Nc1nc2cc(Cl)ccc2s1)C1CCCN(S(=O)(=O)c2cccc3cccnc23)C1 (stereo not drawn)	1.4	5.9	5.1	36.3*	0.6	10.6
COc1ccc(C(=O)c2[nH]c(N)c(C(=O)NCCc3c[nH]c4ccccc34)c2-c2ccc(Br)cc2)cc1	/	/	/	44.0*	/	28.8
CCN(CC)C(=O)c1ccc2nc([C@@H]3O[C@H](CO)[C@H](O)[C@H](O)[C@H]3O)[nH]c2c1	/	/	-3.1	1.9	/	/
Cc1ccc(C(C[N+](=O)[O-])c2c(C)[nH]n(-c3ccccc3)c2=O)cc1 (stereo not drawn)	-0.9	1.2	-8.0	0.9	3.2	/
N#Cc1cccnc1N1CCN(C(=O)c2cccc3c2C(=O)c2ccc(Cl)cc2S3(=O)=O)CC1	0.5	12.9	4.9	7.3	2.8	/
COc1ccc(OC)c(NC(=O)c2nc(S(=O)(=O)Cc3ccccc3)ncc2Cl)c1	1.4	23.6	-24.2	-8.7	3.4	/
C[C@@H]1CN([C@@H](C)CO)C(=O)c2cc(C#CC3CCCCC3)cnc2O[C@@H]1CN(C)S(=O)(=O)c1ccc(F)cc1	/	/	7.0	75.4*	/	33.1
COC(=O)C1=C(O)/C(=C\c2ccc(CNC(=O)C(=O)Nc3ccc(C)cc3)o2)N=C1C	-0.1	16.1	0.8	32.1*	1.8	8.2
O=c1[nH]c(C2CCN(S(=O)(=O)c3ccc(C(F)(F)F)cc3)CC2)nc2c1nnn2Cc1cccc(F)c1	-0.8	-3.0	-2.8	31.3*	5.7	20.4
O=C(O)c1cccc(NC(=S)N/N=C/c2ccccc2OCc2cccc(Br)c2)c1	/	/	4.1	50.8*	/	71.7*
Cc1ccc2c(c1)C(c1ccccc1)N(C(=O)c1ccc(Br)cc1)CC(=O)N2 (stereo not drawn)	/	/	3.8	2.6	/	/
O=C(NNC(=O)c1cc(-c2ccc(Cl)cc2)nc2ccccc12)c1csc(N2CCOCC2)n1	2.4	-4.0	4.8	31.1*	-0.6	37.3*
COc1cc(OC)nc(Nc2nc(C(N)Cc3ccc(Cl)cc3)cs2)n1 (stereo not drawn)	/	/	-2.3	12.9	/	/
O=C1CSC(c2cccc([N+](=O)[O-])c2)N1c1ccccc1F (stereo not drawn)	1.4	1.7	13.2	-5.7	0.9	/
O=C(O)/C=C\C(=O)Nc1ccc(N2CCN(c3cccc(Cl)c3)CC2)cc1	7.5	28.0	3.8	11.4	1.9	/
O=C(NNC(=S)NC(=O)c1cccs1)c1ccc(NC(=O)c2ccccc2)cc1	7.7	5.8	8.7	31.6*	-0.6	37.3
CCOc1ccc(S(=O)(=O)N(CC(=O)NCc2ccncc2)c2ccc(C)cc2)cc1	2.1	-8.4	0.9	-1.5	3.1	/
CCOC(=O)C1=C(N)n2c(s/c(=C\c3ccco3)c2=O)=C(C(=O)OC(C)C)C1c1ccco1 (stereo not drawn)	-4.2	5.5	8.1	31.9*	-0.4	18.1
Cc1cccc(C)c1NC(=O)CNC(=O)c1cn(-c2ccccc2)nc1-c1ccccc1	1.1	-8.3	6.9	-1.4	3.6	/
CCOc1ccccc1NC1=NC2CS(=O)(=O)CC2S1 (stereo not drawn)	-3.0	-3.6	5.4	-5.2	0.7	/
Cc1cc2cc(CN(Cc3cccs3)C(c3nnnn3C(C)(C)C)C(C)C)c3nnnn3c2cc1C (stereo not drawn)	/	/	10.2	30.9*	/	2.8
Cc1nc2c(c(=O)n1CCC1=CCCCC1)c1nc3ccccc3nc1n2/N=C/c1ccco1	2.2	-52.5	-18.4	49.2*	4.4	17.9
COCCN(C(=O)COC(=O)CCC(=O)c1cccs1)c1c(N)n(Cc2ccccc2)c(=O)[nH]c1=O	-4.1	6.2	-8.0	3.4	0.5	/
Cc1cc(C)nc(NC(=NCCc2c[nH]c3ccccc23)NC(=O)Nc2ccc(Cl)c(Cl)c2)n1	-0.1	10.8	-3.1	38.4*	-0.7	3.2
Cc1ccc2c(c1)N(C(=O)CCC(=O)NCc1cccc(F)c1)CCO2	-2.5	3.2	-5.3	-2.0	1.7	/
SMILES	PP1 counter	PREPL inhibitor	Rpn11 inh	NadD block	PP5 primary	NadD conf
Cc1ccc(C)c(Cn2nnc3c(=O)[nH]c(C4CCN(S(=O)(=O)c5ccc(S(=O)(=O)N(C)C)cc5)CC4)nc32)c1	6.0	2.5	12.4	46.3*	4.8	8.8
Oc1ccc(F)c2cccnc12	0.7	-0.4	0.5	4.1	0.8	/
Cc1cc(C)c2c(n1)sc1c(=O)[nH]c(SCc3ccccc3)nc12	7.7	10.3	1.1	29.1*	0.5	12.8
Cc1ccc(-c2cc(-c3ccc(F)cc3)nc(N)c2C#N)o1	1.4	-2.6	21.4	12.9	0.4	/
O=C(Cn1c(=O)n(Cc2ccco2)c(=O)c2c3c(sc21)CCCCC3)Nc1ccccc1	7.6	12.4	-7.1	51.1*	5.5	41.1
S=C1Cc2ccccc2N1	/	/	20.6	30.7*	/	38.9
O=C(NC(=S)Nc1nc(-c2cccc([N+](=O)[O-])c2)cs1)c1cc(Cl)ccc1Cl	-4.5	-4.3	2.1	30.4*	0.6	7.8
NC(=O)c1c(NC(=O)CSc2nnc(-c3ccco3)n2-c2ccccc2)sc2c1CCC2	12.4	11.6	3.8	9.7	-0.1	/
CCOC(=O)c1c(NC(=O)CSc2nnc(-c3c[nH]c4ccccc34)n2CCOC)sc2c1CCCC2	10.5	21.0	8.9	33.6*	4.5	37.2
Cc1cccc(N2CCN(C(=O)c3ccc4nccnc4c3)CC2C)c1 (stereo not drawn)	/	31.3	5.1	4.5	/	/
O=C(O)c1cccc(NC(=S)NC(NC(=O)c2cccc([N+](=O)[O-])c2)C(Cl)(Cl)Cl)c1 (stereo not drawn)	6.0	18.5	-16.4	64.4*	1.8	6.8
COc1ccc(C2CC(c3cccs3)=NN2C(=O)CSc2nc3c(cnn3-c3ccccc3)c(=O)[nH]2)cc1 (stereo not drawn)	-1.7	16.2	5.2	40.3*	5.7	7.3
CC(C)(C)c1ccc(C(=O)Nc2nonc2-c2nc3ccccc3[nH]2)cc1	-2.9	-15.9	15.4	55.1*	0.6	1.9
C=CCOc1ccc(NC(=O)C(=O)NCCCn2ccnc2)cc1	-3.4	1.0	0.2	-1.9	-2.6	/
COc1ccc(NC(=O)c2c[nH]n3c(=O)cc(C4CCN(C(=O)OC(C)(C)C)CC4)nc23)cc1Cl	13.8	26.6	-1.8	29.0*	-1.0	20.4
Cc1c(N)cccc1Cl	/	/	-0.4	-2.9	/	/
